Source: PubChem BioAssay (Broad Institute)
C diff HTS – inhibitors of Clostridium difficile growth. 86,000 compounds, 0.25% hits. AID 1259249. growth activity, negative = inhibition, % at 16 µg/mL (by protocol). Clostridium difficile clinical isolate growth, OD600, 24 h; active compounds read low;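 active = mean growth activity at or below -80% and every replicate also at or below -80%; inconclusive = mean at or below -80% but some replicate above -80%; inactive = mean growth activity above -80%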;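 note: 0% = DMSO wells and -100% = levofloxacin 16 µg/mL wells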
Pf Dd2 growth – inhibitors of Plasmodium falciparum Dd2 growth; activity change, % at 10 µM; AID 1159554; 94,000 compounds, 2.3% hits; P. falciparum Dd2 growth, SYBR Green, 72 h; active compounds read low; in the data active = activity change below about -80%; inconclusive = no clear call, values can overlap the other calls
T cruzi growth – T. cruzi proliferation inhibition. inhibition, % at 8.34 µM. AID 624255. 77,000 compounds, 5.9% hits. T. cruzi beta-gal in NIH3T3, GalScreen luminescence, 90 h;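 active = mean inhibition above about 93%, with at least 55% of replicates each passing it, limit read from the data, passing the limit was not always enough; inconclusive = only one of those two conditions holds; inactive = neither condition holds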
Starred values were filed as active, the others as inactive; ! = not confirmed by another sample. Sampled rows, rich in hits. Any-hit rate of the full collection: about 6.7%.

Screening C[C@H]1CCCCO[C@H](CN(C)S(=O)(=O)c2ccccc2)[C@@H](C)CN([C@@H](C)CO)C(=O)c2cc(NC(=O)C3CCCCC3)ccc2O1 returned C diff HTS -7, Pf Dd2 growth -84* and T cruzi growth 36.
O=C(Nc1ccc(F)cc1)N1CC(=O)N2[C@H](CO)[C@H](c3ccc(C#CC4CC4)cc3)[C@@H]2C1 was read as C diff HTS -1 and Pf Dd2 growth -36.
Screening COc1ccc2c3c([nH]c2c1)[C@H](CO)N(C(=O)CN(C)C)CC31CCN(CC2CCCCC2)CC1 returned C diff HTS 7 and Pf Dd2 growth -89*.
Screening C[C@H]1CN([C@@H](C)CO)C(=O)Cc2cc(NS(=O)(=O)c3ccccc3)ccc2O[C@@H]1CN(C)Cc1ccc(C(=O)O)cc1 returned C diff HTS -5, Pf Dd2 growth 17 and T cruzi growth -13.
`COc1ccc(NC(=O)N(C)C[C@H]2OCCCC[C@@H](C)Oc3ccc(NC(=O)Nc4cccc5ccccc45)cc3C(=O)N([C@H](C)CO)C[C@@H]2C)cc1` gave C diff HTS 6, Pf Dd2 growth -78 and T cruzi growth -12.
Screening O=C(c1ccc2c(c1)OCO2)N1CC2(C1)[C@H](c1ccccc1)[C@@H](CO)N2C(=O)C1CCCC1 returned C diff HTS -2 and Pf Dd2 growth 27.
Screening O=C([C@@H]1[C@@H](CO)[C@@H]2Cn3c(cccc3=O)[C@H]1N2Cc1ccccc1)N1CCCCC1 returned C diff HTS -2 and T cruzi growth 1.
C[C@@H]1CN([C@@H](C)CO)S(=O)(=O)c2ccc(-c3ccc(C#N)cc3)cc2O[C@H]1CN(C)C(=O)Nc1cc(F)ccc1F was read as C diff HTS 2, Pf Dd2 growth -59 and T cruzi growth 99.
`COc1ccc2c3c(n(C)c2c1)[C@@H](CO)N(CC1CCCC1)CC31CCN(C(=O)Nc2ccccc2)CC1` gave C diff HTS 44 and Pf Dd2 growth -84*.
Screening COc1ccc2c3c([nH]c2c1)[C@H](CO)N(C(=O)Nc1cccc(F)c1)CC31CCN(S(=O)(=O)c2cccc(C)c2)CC1 returned C diff HTS -11 and Pf Dd2 growth -82*.
`N#C[C@@H]1[C@@H](c2ccc(C3=CCCCC3)cc2)[C@@H](CO)N1C(=O)NC1CCCC1` gave C diff HTS -7 and Pf Dd2 growth -44.
`O=C(Nc1ccc(F)cc1)N[C@H]1CC[C@@H](CCn2cc(-c3ccccc3F)nn2)O[C@@H]1CO` gave C diff HTS 0.
COc1ccc2c3c(n(C)c2c1)[C@@H](CO)N(C(=O)Nc1ccc(F)cc1)CC31CCN(C(=O)c2ccccc2F)CC1 was read as C diff HTS -13 and Pf Dd2 growth -85*.
For COCC(=O)NC[C@H]1N[C@H](CO)[C@H]1c1ccc(-c2ccccc2F)cc1 the results were C diff HTS -4, Pf Dd2 growth 5 and T cruzi growth 15.
`C/C=C/c1ccc2c(c1)O[C@@H](CN(C)C(=O)NCCC)[C@@H](C)CN([C@@H](C)CO)S2(=O)=O` gave C diff HTS -2 and Pf Dd2 growth -18.
C[C@H]1CN([C@@H](C)CO)C(=O)c2cc(C#CCN(C)C)cnc2O[C@@H]1CN(C)Cc1ccccc1F was read as C diff HTS -1, Pf Dd2 growth -41 and T cruzi growth 52.
C[C@@H]1CN([C@H](C)CO)C(=O)c2cc(C#CCc3ccccc3)cnc2O[C@H]1CN(C)Cc1cccc(F)c1 was read as Pf Dd2 growth -60 and T cruzi growth 72.
`C[C@@H]1CN([C@@H](C)CO)C(=O)c2cccc(NC(=O)NC3CCCCC3)c2O[C@@H]1CN(C)C` gave C diff HTS -4 and Pf Dd2 growth -6.
For COc1ccc(CN2CC3(C2)CN(Cc2ccc4c(c2)OCO4)[C@H](CO)c2[nH]c4cc(OC)ccc4c23)cc1 the results were C diff HTS 0 and Pf Dd2 growth -87*.
For CO[C@H]1CN(C)C(=O)c2ccc(NC(=O)c3ccccc3)cc2OC[C@@H](C)N(CC2CC2)C[C@H]1C the results were Pf Dd2 growth -10 and T cruzi growth 5.
Screening COc1ccc(S(=O)(=O)Nc2ccc3c(c2)C(=O)N([C@H](C)CO)C[C@@H](C)[C@@H](CN(C)C(=O)Nc2cccc4ccccc24)OCCCC[C@@H](C)O3)cc1 returned Pf Dd2 growth -86* and T cruzi growth 71.
Screening O=C(NCCc1ccccc1)[C@@H]1[C@@H](CO)[C@@H]2Cn3c(cccc3=O)[C@H]1N2C(=O)C1CC1 returned C diff HTS -2 and T cruzi growth 21.
`C[C@@H]1CN([C@@H](C)CO)C(=O)c2cccc(NC(=O)C3CCCCC3)c2O[C@H]1CN(C)Cc1ccc(C(F)(F)F)cc1` gave C diff HTS 9, Pf Dd2 growth -83* and T cruzi growth 62.
Cc1noc(C)c1NC(=O)N[C@H]1CC[C@H](CC(=O)NCc2ccc(Cl)c(Cl)c2)O[C@@H]1CO was read as Pf Dd2 growth 3 and T cruzi growth -3.
For CO[C@@H]1CN(C)C(=O)c2cc(NC(=O)c3ccccc3)ccc2OC[C@H](C)N(CC2CC2)C[C@H]1C the results were C diff HTS 2, Pf Dd2 growth -19 and T cruzi growth -16.
C[C@@H]1CN([C@@H](C)CO)S(=O)(=O)c2ccc(C#CC3(O)CCCC3)cc2O[C@H]1CN(C)C(=O)c1ccccc1 was read as C diff HTS -9, Pf Dd2 growth -86* and T cruzi growth 51.
Screening COc1cc(CN2CC3(CCN(C(=O)c4cccnc4)CC3)c3c([nH]c4cc(OC)ccc34)[C@@H]2CO)cc(OC)c1 returned C diff HTS -1 and Pf Dd2 growth -89*.
Screening C[C@@H]1CN([C@@H](C)CO)C(=O)c2cccc(NC(=O)Nc3ccc4c(c3)OCO4)c2O[C@@H]1CN(C)Cc1ccc(C(=O)O)cc1 returned C diff HTS -4, Pf Dd2 growth 10 and T cruzi growth -10.
C[C@@H]1CCCCO[C@@H](CN(C)Cc2ccc3c(c2)OCO3)[C@H](C)CN([C@@H](C)CO)C(=O)c2cc(NC(=O)c3ccncc3)ccc2O1 was read as C diff HTS -4, Pf Dd2 growth -4 and T cruzi growth 41.
COc1ccc(S(=O)(=O)N(C)C[C@@H]2Oc3ccc(NS(=O)(=O)c4ccc(C)cc4)cc3CC(=O)N([C@H](C)CO)C[C@H]2C)cc1 was read as C diff HTS -5, Pf Dd2 growth -20 and T cruzi growth -3.
For CO[C@H]1CN(C)C(=O)c2ccc(NC(=O)Nc3cc(F)ccc3F)cc2OC[C@H](C)NC[C@@H]1C the results were C diff HTS -1 and Pf Dd2 growth -11.
`C[C@@H]1CN([C@@H](C)CO)S(=O)(=O)c2ccc(C#Cc3ccncc3)cc2O[C@H]1CN(C)C` gave C diff HTS 3, Pf Dd2 growth -48 and T cruzi growth 29.
`C[C@H](CO)N1C[C@H](C)[C@H](CN(C)Cc2ccc(C(F)(F)F)cc2)OCCCC[C@H](C)Oc2ccc(NC(=O)CCCN(C)C)cc2C1=O` gave C diff HTS 12, Pf Dd2 growth -86* and T cruzi growth 76.
C[C@@H]1CCCCO[C@@H](CN(C)C(=O)Nc2ccc3c(c2)OCO3)[C@@H](C)CN([C@H](C)CO)C(=O)c2cc(NS(=O)(=O)c3ccc(Cl)cc3)ccc2O1 was read as C diff HTS 1, Pf Dd2 growth 4 and T cruzi growth 14.
